Compound activity: PubChem, National Center for Advancing Translational Sciences (NCATS)
In the library only some 8.8% were active in any assay of this set; here they are far more common.
HPGD inh – inhibitors of human 15-hydroxyprostaglandin dehydrogenase (HPGD); purified HPGD, NADH fluorescence kinetic, PGE2 substrate; Potency, µM, without a hit: at the top dose activity change, negative = inhibition, actives largely listed as inhibitors; actives 4.3% (n = 150,000); AID 894; further: on the % scale 0 is the no-effect control and ±100 the full control effect
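NADH formation kinetics: reaction with 30 uM PGE2 and 1 mM NAD+ (final), 20 nM enzyme, Tris-HCl pH 8 with Tween 20, after 15 min compound preincubation at room temperature. Fluorescence change, last versus first of five reads.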
ALDH1A1 block – ALDH1A1 (human) enzyme inhibition | P00352 | Potency, µM (doses to about 75.3 µM), without a hit: at the top dose activity, negative = inhibition, usual class: inhibitors | Purified ALDH1A1, NADH fluorescence, propionaldehyde substrate | actives 7.3% (n = 220,000);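 further: plate controls were no enzyme wells and a reference inhibitor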
Target sequence (P00352 whole entry, looked up): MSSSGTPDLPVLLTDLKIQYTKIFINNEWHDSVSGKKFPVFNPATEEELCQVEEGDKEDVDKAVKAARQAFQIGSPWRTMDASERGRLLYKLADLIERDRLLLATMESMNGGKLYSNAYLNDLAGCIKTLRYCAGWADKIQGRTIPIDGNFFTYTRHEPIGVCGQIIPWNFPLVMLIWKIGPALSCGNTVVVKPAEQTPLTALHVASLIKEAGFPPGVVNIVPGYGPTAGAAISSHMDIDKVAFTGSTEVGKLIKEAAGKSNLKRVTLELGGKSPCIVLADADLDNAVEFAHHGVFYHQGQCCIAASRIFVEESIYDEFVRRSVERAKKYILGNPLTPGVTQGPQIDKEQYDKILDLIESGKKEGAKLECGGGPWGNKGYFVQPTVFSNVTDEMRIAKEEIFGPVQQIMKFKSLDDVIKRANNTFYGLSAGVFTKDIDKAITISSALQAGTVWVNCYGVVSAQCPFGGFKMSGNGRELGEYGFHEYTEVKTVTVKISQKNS
HTT ATP protect – cytoprotection in Huntington HTT-Q103 PC12 cell model; actives 0.14% (n = 230,000); PC12 HTT-Q103 induced, cytoprotection, ATP luminescence, 40 h; Potency, µM (top dose mostly 56.4 µM), inactives show cytoprotection (ATP increase), hits mostly activators; active means well fitted curve in the direction sought with a large enough effect; inconclusive means small, poorly fitted or top-dose-only effect, or another doubt; inactive means no such curve, though single readings can be large; an effect the other way counts as inactive or inconclusive; further: % of control where 0% means no effect; nearly all actives have a fitted effect of over 45% in size
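Readout: ATPlite luminescence (ATP level). Model: stable PC12, inducible Htt exon1 Q103-GFP. Inducer: tebufenozide, 100 nM final. Compounds: dose series. No G418 in medium.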
Lamin A splicing – modulators of lamin A splicing; HeLa LMNA splicing GFP/RFP minigene ratio, 48 h; Potency, µM (series often up to 46.1 µM), for the others: at the highest dose ratio change, negative = inhibition, usual class: inhibitors; actives 0.01% (n = 200,000); active means well fitted inhibition curve with a large enough effect in the signal ratio, with a control signal flat, not every such curve was filed as active; inconclusive means small, poorly fitted or top-dose-only effect, or effect the other way, or a change in a side signal; the % refers to the signal ratio; further: on the % scale 0 is the no-effect control and ±100 the full control effect
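Read-out is the ratio of GFP to DsRed2 object intensity, acquired by 488 nm laser-scanning cytometry on HeLa lamin A-EGFP minigene reporter cells. Compound incubation 48 hrs at 37 °C in Opti-MEM with 2% FBS; DMSO 0.5% final.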
HTT aggregate – inhibitors of mutant huntingtin aggregate formation in PC12 cells; PC12 HttQ103-GFP aggregates, Acumen cytometry, 40 h; Potency, µM (doses to about 46.1 µM), for the others: at the highest dose activity change, negative = inhibition, hits mostly inhibitors; actives 1.1% (n = 220,000); active means well fitted curve in the direction sought with a large enough effect; inconclusive means small, poorly fitted or top-dose-only effect, or another doubt; inactive means no such curve, though single readings can be large; an effect the other way counts as inactive or inconclusive; further: on the % scale 0 is the no-effect control and ±100 the full control effect; nearly all actives have a fitted effect of over 60% in size
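Huntingtin Q103 exon 1–GFP aggregates in induced PC12 cells (100 nM tebufenozide) were quantified by cytometry from lysates, with compounds dosed in titration.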
* = called active by the depositor; ? = inconclusive; . = not tested or not shown; [ ] = dose if it differs, or a comment. Unless noted, the call rests on the fitted dose curve; in most records, active means well fitted inhibition curve with a large enough effect (not every such curve was filed as active); inconclusive means small, poorly fitted or top-dose-only effect, or another doubt; inactive means no such curve, though single readings can be large or run the other way. Potency means the concentration at half of the fitted maximal effect.

SMILES	HPGD inh	ALDH1A1 block	HTT ATP protect	Lamin A splicing	HTT aggregate
CCCCn1cc(C(=O)c2cc(Br)ccc2O)cc(C#N)c1=O	-17%	-5%	-54%	?	16µM*
O=S(=O)(NCc1ccncc1)c1ccc(Br)s1	-12%	5%	-27%[0.074 µM]	?	2.5µM*
CCOC(=O)/C(C#N)=N\Nc1cc(Cl)ccc1OC	.	.	-9%[10 µM]	.	-3%[9.22 µM]
CCn1c(SCC(=O)Nc2ccccc2)nnc1-c1cccs1	.	.	-3%[10 µM]	.	-31%[9.22 µM]
Cc1nnc(SCC(=O)N2CCN(C(=O)c3ccco3)CC2)n1-c1ccccc1	.	28µM*	-21%[10 µM]	.	9%
Cc1ccccc1NC(=O)CSC1=Nc2ccccc2C2=NC(Cc3ccccc3)C(=O)N12 (configuration not stated)	.	.	.	-1%[46 µM]	.
Cc1cc(O)c(/C=N/OCc2ccc(Cl)cc2Cl)c(=O)o1	.	8%	.	?	-19%
COc1ccc(C)cc1-n1nnnc1SCC(=O)NC(=O)NCc1ccco1	-14%	13µM*	0%[10 µM]	7%	4%
COc1ccc(CCN2C(=O)C(O)=C(C(=O)c3ccco3)C2c2cccs2)cc1OC (configuration not stated)	-18%	7.9µM*	-2%[10 µM]	1%	-13%
Cc1cccc(C(=O)Nc2scc(CC(C)C)c2C(=O)O)c1	16µM*	?	42%[10 µM]	?	-3%
Cc1cc(C)c(C#N)c(SCCS(=O)(=O)c2ccc(Cl)cc2)n1	.	.	7%[10 µM]	.	6%[9.22 µM]
O=C1CCC/C1=C/Nc1ccc2c(c1)OCO2	-12%	?	8%[10 µM]	-3%	14%
Cc1ccsc1/C=N/n1c(COc2ccccc2)n[nH]c1=S	14µM*	20µM*	20%[10 µM]	?	1%
COc1cccc(Cn2c(Oc3ccccc3)nc3c2c(=O)n(C)c(=O)n3C)c1	-22%	0.25µM*	-3%[10 µM]	-8%	-28%
CCn1c(SCC(=O)O)nnc1-c1cccnc1	.	11%	8%[10 µM]	3%[46 µM]	4%[9.22 µM]
CC(=O)Nc1ccc(S(=O)(=O)NC2(C(F)(F)F)C(=O)Nc3c2c(=O)n(C)c(=O)n3C)cc1 (configuration not stated)	20µM*	?	0%	-10%	1%
Cc1c(C)c(C)c(CO/N=C/c2cccs2)c(C)c1C	.	6%	-6%[10 µM]	.	-17%[9.22 µM]
CCN1CCc2c(sc(NC(=S)NC(=O)c3ccc(Cl)cc3)c2C(N)=O)C1	.	10µM*	13%[10 µM]	.	17%[9.22 µM]
COc1cccc(-n2nnnc2S(C)(=O)=O)c1	20µM*	1.3µM*	-120%	?	2.5µM*
Cc1cc(Cl)ccc1OCC(=O)NCC(=O)N/N=C/c1ccco1	.	?	3%	8%[46 µM]	-4%
CN(CCCNS(=O)(=O)c1cccc2cccnc12)Cc1ccccc1	-12%	14µM*	-5%	-5%	-7%
COc1ccc(CCNC(=O)C(=O)NCC(c2ccco2)S(=O)(=O)c2ccccc2)cc1 (configuration not stated)	.	.	.	4%[46 µM]	.
CCOC(=O)[C@]1(C(NC(=O)OC)c2ccccc2)CCCC1=O (some centres not stated)	.	-2%[13.5 µM]	-19%[10 µM]	.	.
CC1=Nc2ccccc2N=C(NC(=O)CSC(=S)N2CCCCC2)C1c1ccccc1 (configuration not stated)	.	.	16%[10 µM]	.	2%[9.22 µM]
COc1ccc(COc2ccsc2C(=O)Nc2ccc(Cl)c(Cl)c2)cc1	-20%	6%	-31%	?	-27%
SMILES	HPGD inh	ALDH1A1 block	HTT ATP protect	Lamin A splicing	HTT aggregate
O=c1c(-c2ccc(F)c(F)c2)nc2cncnc2n1Cc1ccccc1	-10%	-2%	-32%	.	.
Nc1cc(Cl)ccc1N1CCCCCC1	.	18µM*	-7%[10 µM]	?	?
CCOc1cc(/C=C(\C#N)C(=O)Nc2ccccc2[N+](=O)[O-])ccc1OCc1cccc2ccccc12	.	0%	-41%[10 µM]	.	10%
CSc1cccc(NS(=O)(=O)c2ccc(C(C)=O)cc2)c1	.	.	23%[10 µM]	.	-18%[9.22 µM]
O=C(CCC1N=C2c3ccccc3N=C(SCc3cccc(F)c3)N2C1=O)NCCc1ccccc1 (configuration not stated)	.	.	.	24%[46 µM]	.
CCC1CCCCN1S(=O)(=O)c1ccc(C(=O)Nc2nnc(-c3ccccc3Cl)o2)cc1 (configuration not stated)	-3%	3%	29%[10 µM]	?	7.9µM*
Oc1ccc2ccccc2c1/C=N/Nc1nnc(-c2ncc[nH]2)c2ccccc12	-13%	2%	-76%[10 µM]	?	0.79µM*
Cc1cccc(N2CCN(C(=O)CS(=O)(=O)c3cccc4nsnc34)CC2)c1C	.	.	.	-5%[46 µM]	.
O=C(CSc1n[nH]c(-c2ccccc2)n1)Nc1ccc(Br)cn1	13µM*	-1%	8%[10 µM]	-14%	?
CCN1/C(=C/c2ccc3cc(C)cc(C)c3[n+]2CC)Sc2cc(C)ccc21	.	20µM*	-50%[10 µM]	?	?
O=S(=O)(Nc1ccc2c(c1)OCCO2)c1ccc2oc3ccccc3c2c1	28µM*	?	-1%[0.074 µM]	?	11µM*
Cc1ccc(N=Cc2nc(-c3ccco3)oc2O)cc1	-21%	?	0%[10 µM]	8%	-5%
COc1ccc(NC(=O)c2[nH]ncc2[N+](=O)[O-])cc1	.	15µM*	-31%	-19%[46 µM]	-1%
CN=C1S/C(=C\c2cc(C)n(-c3ccccc3F)c2C)C(=O)N1C	22µM*	18µM*	-15%[10 µM]	?	?
CCn1c(SCC(=O)Nc2nonc2C)nnc1-c1ccco1	?	14µM*	-30%	1%	11%
c1cc(NC2CC2)nc(-c2ccoc2)n1	.	?	-85%	-3%	.
CCSc1ccccc1C(=O)NCc1ccc2c(c1)OCO2	1.4µM*	?	-5%	10%	-5%
COc1ccc(N2CCN(C(=O)c3ccc(NS(=O)(=O)c4cccc(F)c4)cc3)CC2)cc1	-14%	?	-3%[0.074 µM]	?	?
COC(=O)c1c(-c2cccc(OC)c2)csc1N	-19%	25µM*	3%[10 µM]	?	3%
COC(=O)c1ccccc1NC1=C/C(=N\S(=O)(=O)c2cccs2)c2ccccc2C1=O	?	3.2µM*	-89%	?	?
O=C(NCc1ccc2c(c1)OCO2)C1CCC(CNS(=O)(=O)c2ccccc2)CC1 (configuration not stated)	-26%	6.3µM*	-19%[10 µM]	-10%	1%
